According to PubChem BioAssay (NCI):
This is part of a sample that, as a whole, favours compounds with a hit. Of some 83,000 tested, about 20% had one in any assay.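 48-hour exposure, single concentration, 96-well plates; percent growth endpoint where 0 means no net growth. Active: below 10.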 A number with no mark means an inactive call. The source made the active and inactive calls.

The compounds below were run on HL-60(TB) leukemia (assay: NCI-60 one-dose screen, 48 h (100 = growth as untreated, 0 = no growth, -100 = all killed)). Conditions: 10 µM unless noted.

SMILES | growth
CC(C)(C)Nc1nc2c(OCCc3ccccc3)cccn2c1-c1ccc([N+](=O)[O-])cc1 | 47.4%
O=C(/C=C/c1cc(Cl)ccc1Cl)Nc1ncc(Cc2ccc(Cl)cc2)s1 | -7.21% (active)
Cn1cc(-c2nnc(N)nc2-c2c[nH]c3ccc(F)cc23)c2cc(Br)ccc21 | -20.7% (active)
Cn1cc(-c2nn3cc(-c4ccncc4)nc3s2)c2cc(Cl)ccc21 | -16% (active)
COc1cc2cc(Oc3ccc(NC(=O)c4cccc(C(F)(F)F)c4)cc3)c(C)nc2cc1OCCN1CCCCC1 | -51.6% (active)
Cc1[nH]nc2ncc(C#Cc3cncc(C(=O)Nc4ccc(CN5CCN(C)CC5)c(C(F)(F)F)c4)c3)cc12 | 13.6%
CC1=N[C@@H]2CN(C(=O)OC(C)(C)C)C[C@@H]2n2c1cc1ccccc1c2=O | 99.9%
CC(C)Sc1nc(NC2CC2)c(C#N)c(-c2ccccc2)n1 | 112%
